# PubChem BioAssay
# Legend:
# [1] = system: Human papillomavirus type 1a protein E7 (residues 44-93); test: HPV1a E7 fragment binders on microarrays, primary screen, biochemical, small-molecule microarray, residues 44-93, 635 nm fluorescence (AID 1108); conditions: small-molecule microarray binding, fluorescence 635 nm; higher = more signal;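 also: E7 fragment applied at 1 µg/mL in TBST for 1 h at 4 C; score combines spot fluorescence with its signal to noise ratio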
# [2] = modulators of HCV replicon luciferase signal, primary screen, HCV replication inhibitor project, Huh7 cells, luciferase reporter (AID 1109); conditions: 48 h, higher = more signal;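 also: huh7 hepatoma cells harbouring a luciferase neomycin HCV replicon reporter; luciferase luminescence as measure of HCV replicon replication; test concentration not given here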
# [3] = molecular target: Left-right determination factor 2 (Homo sapiens) (UniProt O00292); test: LEFTY2 binders on small-molecule microarrays, primary screen, biochemical, small-molecule microarray, 635 nm fluorescence scan (AID 1110); conditions: LEFTY2 binding, higher = more signal
# [4] = molecular target: Calmodulin-1 (Homo sapiens) (UniProt P0DP23); test: CALM1 binders on microarrays, EGTA buffer, profiling panel, biochemical, small-molecule microarray, Cy5-labelled CALM1 (AID 1111); conditions: Cy5-CALM1 binding fluorescence, higher = more signal;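 also: labelled calmodulin applied in Tris saline Tween buffer holding calcium plus EGTA and DTT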
# [5] = molecular target: Calmodulin-1 (Homo sapiens) (UniProt P0DP23); test: calcium-bound CALM1 binders on microarrays, profiling panel, artefact control for SMM control-protein annotation, biochemical, small-molecule microarray, Cy5-labelled CALM1, plus calcium (AID 1112); conditions: Cy5-CALM1 binding fluorescence, higher = more signal;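 also: score merges spot fluorescence with signal to noise from triplicate slides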
# [6] = small-molecule microarray binders of probe aWnt5a, primary screen, biochemical, biotinylated probe, 635/667 nm fluorescence (AID 1113); conditions: higher = more signal;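 also: score merges 667 nm fluorescence intensity with signal-to-noise per printed feature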
# [7] = small-molecule microarray binders of probe aShh, primary screen, biochemical, biotinylated probe, 635/667 nm fluorescence (AID 1114); conditions: higher = more signal;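 also: probe is biotin-labelled aShh protein from a stem cell growth factor screen; measures binding of labelled protein to compounds printed on the slide; score merges feature fluorescence at 667 nm with signal-to-noise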
# [8] = small-molecule microarray binders of probe aNog, primary screen, biochemical, biotinylated probe, 635/667 nm fluorescence (AID 1115); conditions: higher = more signal;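 also: probe is biotinylated aNog protein used at 0.15 µg/mL for 1 h at 4 C; z-score combines 667 nm fluorescence of each spot with its signal to noise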
# [9] = molecular target: Torsin-1A-interacting protein 1 (Homo sapiens) (UniProt Q5JTV8); test: LAP1 binders from COS7 cell lysate, primary screen, small-molecule microarray, 635/667 nm fluorescence (AID 1116); conditions: COS7-hLAP1 lysate binding, 635 nm fluorescence, higher = more signal
# [10] = molecular target: Alpha-bungarotoxin (Bungarus multicinctus) (UniProt P60615); test: alpha-bungarotoxin binders on microarray, profiling panel, artefact control for SMM control protein annotation, biochemical, small-molecule microarray, Alexa647 label, 635/667 nm fluorescence (AID 1117); conditions: alpha-BTX-A647 binding fluorescence, higher = more signal
# Alpha-bungarotoxin (Bungarus multicinctus), sequence (P60615 whole entry, looked up): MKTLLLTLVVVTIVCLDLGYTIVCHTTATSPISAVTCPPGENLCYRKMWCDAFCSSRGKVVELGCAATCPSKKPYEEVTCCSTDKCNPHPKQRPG
# Torsin-1A-interacting protein 1 (Homo sapiens), sequence (Q5JTV8 whole entry, looked up): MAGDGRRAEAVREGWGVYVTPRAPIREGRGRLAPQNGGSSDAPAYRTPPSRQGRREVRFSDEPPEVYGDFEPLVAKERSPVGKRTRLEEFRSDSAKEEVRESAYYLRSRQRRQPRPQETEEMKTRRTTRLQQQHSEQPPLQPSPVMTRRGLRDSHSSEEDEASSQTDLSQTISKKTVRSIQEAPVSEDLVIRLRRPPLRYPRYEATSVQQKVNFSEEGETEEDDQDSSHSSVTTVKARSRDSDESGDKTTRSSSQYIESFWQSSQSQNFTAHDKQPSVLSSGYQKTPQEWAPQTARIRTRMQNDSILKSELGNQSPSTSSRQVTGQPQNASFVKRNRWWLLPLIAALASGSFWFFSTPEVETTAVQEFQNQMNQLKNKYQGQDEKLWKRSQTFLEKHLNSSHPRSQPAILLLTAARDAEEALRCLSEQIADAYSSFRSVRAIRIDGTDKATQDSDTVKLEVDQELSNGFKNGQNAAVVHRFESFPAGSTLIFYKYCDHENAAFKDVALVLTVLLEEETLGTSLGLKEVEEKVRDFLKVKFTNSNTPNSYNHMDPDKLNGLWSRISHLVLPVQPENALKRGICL
# Left-right determination factor 2 (Homo sapiens), sequence (O00292 whole entry, looked up): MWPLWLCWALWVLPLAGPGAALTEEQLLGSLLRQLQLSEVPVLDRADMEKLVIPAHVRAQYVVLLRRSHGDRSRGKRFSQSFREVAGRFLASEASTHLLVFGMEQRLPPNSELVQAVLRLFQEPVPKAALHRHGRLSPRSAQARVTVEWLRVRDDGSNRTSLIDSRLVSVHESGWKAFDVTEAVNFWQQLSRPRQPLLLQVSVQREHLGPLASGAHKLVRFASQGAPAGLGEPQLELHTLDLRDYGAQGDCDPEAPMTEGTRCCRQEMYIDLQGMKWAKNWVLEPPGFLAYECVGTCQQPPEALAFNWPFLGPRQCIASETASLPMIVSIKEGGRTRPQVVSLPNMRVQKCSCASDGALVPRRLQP
SMILES,composite z-score [1],z-score [2],composite z-score [3],composite z-score [4],composite z-score [5],composite z-score [6],composite z-score [7],composite z-score [8],composite z-score [9],composite z-score [10]
Cc1cc(C)c(C(O)C2C=CC3C(=O)NC(=O)C3N2Nc2ccccn2)c(C)c1 (stereo not given),1.22,0.544,-0.318,0.62,0.153,-0.0596,0.0469,1.63,0.849,0.0525
COc1ccc(C(=O)Nc2cccc(CN3C(=O)[C@@]4(O[C@@H](CCn5cc([C@H](O)c6ccccc6)nn5)[C@H]([Si](C)(C)c5ccc(OC)cc5)[C@H]4C)c4ccccc43)c2)cc1,-0.32,-5.06,0.534,-0.0819,-0.346,0.0279,-0.262,-0.205,0.485,0.935
C=CCN1C(=O)[C@@]2(O[C@@H](CCO)[C@H]([Si](C)(C)c3ccc(OC)cc3)[C@H]2C)c2cc(N3C(=O)COc4ccccc43)ccc21,1.33,-5.18,0.345,0.695,-0.334,0.149,-0.0626,-0.292,1.16,0.445
COCCOC(=O)N1C(=O)[C@@]2(c3cc(C#CC4(O)CCCCCC4)ccc31)[C@H](c1ccc(O)cc1)N1[C@H](c3ccccc3)[C@H](c3ccccc3)OC(=O)[C@H]1[C@@H]2C(=O)N1CCc2cc(OC)c(OC)cc2C1,-0.213,-0.302,-1.24,-0.548,-0.179,-0.145,0.0756,-0.321,0.282,-0.678
COCCOC(=O)N1C(=O)[C@@]2(c3cc(C#Cc4ccc(OC)cc4)ccc31)[C@H](c1ccc(OCCO)cc1)N1[C@H](c3ccccc3)[C@H](c3ccccc3)OC(=O)[C@H]1[C@@H]2C(=O)N1CCc2cc(OC)c(OC)cc2C1,1.22,-0.603,0.493,0.784,0.458,-0.203,-0.0824,-0.0602,0.705,0.571
CCN(CC)c1ccc(N2CC=CC34O[C@@H]5C=CCOC(=O)[C@@H]5[C@H]3C(=O)N(CCCCCO)[C@@H]4C2=O)cc1 (stereo not given in full),0.221,-0.323,-0.938,-0.385,-0.0559,0.195,0.147,0.277,0.975,-1.28
C=C(/C(=C/C[C@@H](OC(C)=O)c1ccc(CO)o1)c1cnc2ccccc2c1)C(C)C,1.09,-2.37,1.06,0.384,-1.12,-0.0346,0.123,0.153,1.24,0.818
COc1ccccc1CN1C(=O)c2ccccc2[C@](Cc2ccccc2I)(C(=O)NCc2ccccc2)[C@@H]1c1ccc(CO)cc1,0.0977,-0.641,-0.703,0.0656,0.556,0.037,-0.264,-0.268,-0.0999,1.05
C=CCC(OC(C)=O)[C@@H]1[C@@H](N(Cc2cc3ccccc3o2)C(=O)c2cccc3ccccc23)c2cc(OCCCO)ccc2N1C(=O)Cc1ccc2ccccc2c1 (stereo not given in full),0.0073,-0.751,-0.31,0.191,0.223,-0.124,0.0711,-0.366,-0.089,0.474
O=C(NCC(O)CO)[C@@]1(Cc2ccccc2)COC(c2ccc(OCCCO)cc2)=N1 (stereo not given in full),0.422,-0.992,-0.483,0.77,1.11,-0.0704,-0.283,-0.134,0.561,-0.363
CC1CC/C=C\[C@H]2OC34C=CCN(CCN5CCOCC5)C(=O)[C@H]3N(CCCCCO)C(=O)[C@@H]4C2C(=O)O1 (stereo not given in full),-1.78,0.824,0.0111,-1.87,-1.59,-0.224,-0.0769,-0.321,-0.595,-1.06
C=C[C@H](OC)[C@@H](OC(=O)Nc1ccc(SC)cc1)c1ccc(OCCO)cc1,1.03,2.8,0.105,0.0629,0.362,0.0433,-0.0035,0.375,1.35,1.62
CCCC[C@H]1OB(O)C[C@H]2C1=C(C)Cn1c(=O)n(-c3ccccc3)c(=O)n12,0.422,-0.759,0.648,-0.305,-0.406,-0.215,-0.0035,-0.426,0.363,-0.149
C=C(C(=O)CC[C@@H](OC(C)=O)c1ccc(OCCO)cc1)C(C)C,0.522,-1.88,-0.384,-0.43,-0.908,0.117,-0.0866,0.365,0.159,0.227
Cc1c(NC(=O)/C(C#N)=C/C=C/c2ccccc2)c(=O)n(-c2ccccc2)n1C,-0.353,-0.683,0.277,0.193,-0.0357,-0.145,-0.416,-0.49,-0.296,0.754
[N-]=[N+]=NCc1ccccc1C[C@]1(C(=O)NCCN2CCOCC2)N=C(c2ccc(OCCCO)cc2)O[C@H]1c1ccccc1CN=[N+]=[N-],1.43,-3.91,0.278,0.86,0.368,-0.124,-0.146,-0.158,1.59,1.28
CO[C@H]1O[C@H](CO)[C@@H](OC(=O)Nc2ccc(C(F)(F)F)cc2)[C@H](OC(=O)Nc2ccccc2)[C@@H]1OC(=O)Nc1ccccc1,1.34,0.0041,0.003,1.08,-0.778,0.0887,-0.102,-0.305,1.01,0.462

SMILES,composite z-score [1],z-score [2],composite z-score [3],composite z-score [4],composite z-score [5],composite z-score [6],composite z-score [7],composite z-score [8],composite z-score [9],composite z-score [10]
CC(C)N1C(=O)c2ccccc2[C@](C)(C(=O)NCCCN(C)C)[C@@H]1c1ccc(CO)cc1,-0.0305,-0.104,-0.553,0.0958,-0.0609,-0.152,-0.214,-0.546,4.42,1.28
COCC1=C([C@H](O)CCc2ccccc2)[C@H](CO)[C@@H]2C(=O)N(Cc3ccccc3)C(=O)[C@@H]2C1,-0.0325,-0.711,0.435,-0.519,-0.465,-0.0194,-0.214,-0.139,0.167,0.206
C=C[C@H](C)[C@H](OC(=O)Nc1ccc(OC)cc1)c1ccc(O)c2ccccc12,-0.942,-3.3,-0.654,-1.38,-0.881,-0.129,-0.0709,-0.0691,0.041,-0.596
CN(C)CCCC[C@@H]1NC(=O)[C@@H]2C[C@H](C(=O)NCCCCCN)[C@H](c3ccc(O)cc3)N2C1=O,0.0063,0.285,-0.93,1.99,1.42,-0.208,-0.026,0.262,0.777,1.19
C=C(C(=O)CC[C@@H](OC(=O)c1cccnc1)c1ccc(CO)o1)C(C)C,1.03,-1.24,0.46,-0.478,-0.835,-0.139,-0.0701,0.337,1.35,0.346
C=CCNC(=O)[C@@H]1[C@H]2C(=O)O[C@H](c3ccccc3)[C@H](c3ccccc3)N2[C@H](c2ccccc2OCCO)[C@@]12C(=O)N(C(=O)OCCOC)c1ccc(C#CCC(C(=O)OC)C(=O)OC)cc12,1.12,-2.59,1.47,2.23,1.01,0.826,2.18,2.79,2.74,3.06
CC(=O)n1cc(C(O)C2C=CC3C(=O)N(c4ccccc4)C(=O)C3N2Nc2ccc(C#N)cc2)c2ccccc21 (stereo not given),1.48,-0.41,-0.125,0.449,-0.577,0.155,0.385,1.02,0.557,0.645
CN1C(=O)C2C(C1=O)C1C=C(c3ccc(CO)cc3)C2C(C2CC2)N1Cc1cc2c(cc1Br)OCO2 (stereo not given),1.36,-1.11,0.72,1.68,0.6,-0.027,-0.0866,1.04,2.24,1.73
OCCCc1cc[n+](Cc2cccc(OC(F)(F)F)c2)cc1,1.47,0.242,0.208,0.66,0.56,-0.0758,0.199,0.134,0.925,0.718
O=C1[C@H]2C=C(Br)[C@H](C[C@@H]2OCCOCCO)[C@@]12CO2,0.0617,-1.85,0.348,-0.2,-0.341,-0.0944,-0.0769,-0.303,0.0452,0.554
CCOC(=O)C1=CC[C@@H](c2cccc(Cl)c2)N(S(=O)(=O)c2ccc(C)cc2)[C@H]1c1ccc(C#N)cc1,1.41,-1.95,0.838,1.55,0.736,0.0266,0.0638,0.978,1.32,1.39
O=C1O[C@H](c2ccccc2)[C@H](c2ccccc2)N2[C@H]1[C@@H](C(=O)Nc1nc3ccccc3s1)[C@]1(C(=O)Nc3ccc(C#CC4=CCCCC4)cc31)[C@H]2c1ccc(OCCO)cc1,0.945,-1.91,0.56,1.36,0.536,-0.176,-0.188,1.37,-0.513,2.12
Cc1ccc([C@H]2C(C(=O)O)=C[C@@H](C(C)C)N2S(=O)(=O)c2ccc(C)cc2)cc1,1.39,0.58,-0.448,0.995,0.237,0.0597,-0.0769,0.129,0.984,0.11
CCCNC(=O)[C@@]1(C)c2ccccc2C(=O)N(Cc2cc(C(F)(F)F)cc(C(F)(F)F)c2)[C@H]1c1ccc(CO)cc1,1.23,-1.16,-0.657,0.0189,0.168,0.0377,-0.297,-0.158,1.61,0.919
O=C1O[C@H](c2ccccc2)[C@H](c2ccccc2)N2[C@H]1[C@@H](C(=O)NC[C@H](O)c1ccccc1)[C@]1(C(=O)Nc3ccc(C#CC4(O)CCCCCC4)cc31)[C@H]2c1ccccc1OCCO,1.36,-3.12,-0.0569,0.9,0.26,-0.145,0.147,0.52,0.791,0.837
C=CCN1C(=O)[C@@]2(O[C@@H](CCO)[C@H]([Si](C)(C)c3ccc(OC)cc3)[C@H]2C)c2cc(NC(C)=O)ccc21,0.128,-3.7,1.45,0.793,0.509,0.0136,-0.0769,-0.234,1.14,0.71
COC(=O)[C@@]1(Cc2ccc(F)cc2)[C@H]2c3cc(C(=O)N(C)C)n(Cc4ccccn4)c3C[C@H]2CN1C(=O)c1ccccc1,1.4,-1.39,0.256,0.63,0.681,-0.195,-0.333,0.535,1.11,0.0404
